Experimental data: PubChem BioAssay (NCI)
This is part of a sample that, as a whole, favours compounds with a hit. Of some 79,000 tested, about 15% had one in any assay. Activity calls are given as the source filed them. Rule as the data show it: active = growth inhibition above about 70%; inactive = the rest.

Key:
[1] = NCI Yeast Anticancer Drug Screen. Data for the rad50 strain (AID 155);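 also: 0% = growth of vehicle-only cultures of the same strain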; conditions: S. cerevisiae rad50 strain growth inhibition, active compounds read high; at 50.0 µM unless noted
How it was run: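 A DNA repair-deficient yeast mutant serves as the test organism; compound-induced growth inhibition is calculated against vehicle-treated cells.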

[2] = NCI Yeast Anticancer Drug Screen. Data for the mec2-1 strain (AID 157); conditions: S. cerevisiae mec2-1 strain, active compounds read high; at 50.0 µM unless noted
How it was run: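 Using mec2-1 yeast: add compound, measure growth, express inhibition versus vehicle-treated cultures.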

[3] = NCI Yeast Anticancer Drug Screen. Data for the sgs1 mgt1 strain (AID 161);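 also: 0% = growth of cultures given vehicle only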; conditions: S. cerevisiae sgs1 mgt1 strain, active compounds read high; at 50.0 µM unless noted
How it was run: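 This yeast growth screen uses a strain with defined DNA-repair lesions; compound-treated growth is compared with vehicle-treated growth.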

[4] = NCI Yeast Anticancer Drug Screen. Data for the cln2 rad14 strain (AID 165);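 also: 0% = growth equal to vehicle treated cultures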; conditions: S. cerevisiae cln2 rad14 strain, active compounds read high; at 50.0 µM unless noted
How it was run: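 Yeast strain cln2 rad14, bearing defects in cell cycle control and DNA repair, serves as the test system; values reflect growth inhibition compared with vehicle.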

[5] = NCI Yeast Anticancer Drug Screen. Data for the bub3 strain (AID 167); conditions: S. cerevisiae bub3 mutant strain, active compounds read high; at 50.0 µM unless noted
How it was run: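 Inhibition values come from growth of compound-treated mutant yeast normalised to vehicle-treated controls.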

[6] = NCI Yeast Anticancer Drug Screen. Data for the mlh1 rad18 strain (AID 175); conditions: S. cerevisiae mlh1 rad18 strain growth inhibition, active compounds read high; at 50.0 µM unless noted
How it was run: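 Steps: expose repair-defective yeast to compound; measure growth; express inhibition against vehicle-treated controls.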

Measured: growth inhibition

COc1c(Cl)cc(C(c2cc(Cl)c(OC)c(Cl)c2)C(Cl)(Cl)Cl)cc1Cl
inactive: [1] -11.7% | [2] -16.4% | [3] -13% | [4] -23.7% | [5] -3.95% | [6] 10.4%

N=C(N)C1CN(CC=O)C(=O)NC1=O (stereo not given)
inactive: [1] -11.7% | [2] 11.1% | [3] -2.65% | [4] 24.9% | [5] -4.15% | [6] 11.8%

CNc1cc(C(C)C)ccc1C
inactive: [1] 4.1% | [2] 8.75% | [3] 10.7% | [4] 0.85% | [5] 17.1% | [6] 3.25%

CCOC(=O)N1C(=O)C2C3C=CC(C2C1=O)C1C2C(=O)N(C(=O)OCC)C(=O)C2C31 (stereo not given)
inactive: [1] 1.4% | [2] -3.15% | [3] -37.4% | [4] -0.55% | [5] -19.9% | [6] -37.6%

CC(=O)Nc1c(N)c2ccccc2c2ccccc12
inactive: [1] -4.2% | [2] -13.9% | [3] -22.7% | [4] 1.75% | [5] -4.5% | [6] -12.2%
